# Measured values as given in PubChem BioAssay (NCATS).
# Inconclusive results are not listed. Active and inactive are the calls of the source. Unless noted, the rule behind the calls is not given here.
# Legend:
# [1] = qHTS profiling of the MIPE4 collection as inhibitors of Plasmodium falciparum (3D7) proliferation (AID 743344);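 note: scaled between DMSO vehicle wells and 0.29 µM artemisinin as full inhibition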; settings: P. falciparum 3D7 in erythrocytes, SYBR Green DNA fluorescence, 72 h; at 28.5 µM unless noted
# In short: (§1)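 Erythrocytes infected with P. falciparum (0.3% parasitemia, 2.5% hematocrit) incubated with compounds 72 h at 37 C, 5% CO2. Lysis with saponin/Triton buffer containing SYBR Green I, overnight at room temperature in the dark; DNA fluorescence (485/535 nm) normalised to 0.29 uM artemisinin and DMSO.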
# [2] = qHTS profiling of the MIPE4 collection as inhibitors of Plasmodium falciparum (DD2) proliferation (AID 743345); settings: P. falciparum Dd2 in erythrocytes, SYBR Green DNA, 72 h; at 28.5 µM unless noted
# In short: as §1
# [3] = qHTS profiling of the MIPE4 collection as inhibitors of Plasmodium falciparum (DD2) proliferation (Rep 2) (AID 743346); settings: P. falciparum Dd2 in erythrocytes, SYBR Green DNA, 72 h; at 28.5 µM unless noted
# In short: as §1
# [4] = qHTS profiling of the MIPE4 collection as inhibitors of Plasmodium falciparum (HB3) proliferation (AID 743347);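 note: plate controls were DMSO vehicle wells for no effect and artemisinin wells for full effect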; settings: P. falciparum HB3 in erythrocytes, SYBR Green DNA, 72 h; at 28.5 µM unless noted
# In short: as §1
# [5] = High-throughput drug toxicity screening in the BPDCN cell line Gen2.2 (AID 1224824); settings: Gen2.2 BPDCN cells; at 45.8 µM (top of the series) unless noted;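 note: cells exposed to compounds for 48 h before reading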
# In short: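 Gen2.2 cells, 500 per well in phenol red-free RPMI with 10% FBS, exposed to compounds 48 h at 37 C, 5% CO2; viability by CellTiter-Glo luminescence. Percent activity scaled to DMSO (100%) and 9.2 uM bortezomib final (0%).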
# [6] = High-throughput drug toxicity screening in the BPDCN cell line Cal-1 (AID 1224825); settings: Cal-1 BPDCN cell viability, qHTS; at 45.8 µM (top of the series) unless noted
# In short: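 Exponentially growing Cal-1 cells, 500 per well in phenol red-free RPMI with 10% FBS, were exposed to compounds for 48 h at 37 °C, 5% CO2. Viability was read by CellTiter-Glo luminescence and normalised to DMSO (100%) and 9.2 uM bortezomib (0%).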
# [7] = qHTS assay for measurement of the activity of small molecule inhibitors on Zika virus induced Caspase-3 activity in human iPSC derived neural progenitor cells (hNPCs) (AID 1224857; active = well fitted curve in the direction sought with a large enough effect; an effect the other way counts as inactive or inconclusive; note: % of control where 0% means no effect; nearly all actives have a fitted effect of over 65% in size)
# In short: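 Values are percent inhibition of virus-induced caspase-3/7 signal, scaled between uninfected cells and ZIKV-infected cells. Infection used 2 FFU/cell for 6 h after 1 h compound exposure.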
# [8] = qHTS Screen of the MIPE 4.0 Collection Against Ewings Sarcoma (RDES) (AID 1259252; active = well fitted curve in the direction sought with a large enough effect; an effect the other way counts as inactive or inconclusive; note: nearly all actives have a fitted effect of over 35% in size; note: potency is the fitted concentration of half-maximal effect)
# In short: (§2)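 Compound titrations go onto adherent log-phase cells 4 h after seeding, incubate 48 h at 37C, then CellTiter-Glo luminescence reports viability relative to DMSO and cell-free controls.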
# [9] = qHTS Screen of the MIPE 4.0 Collection Against Ewings Sarcoma (TC71) (AID 1259253; active = well fitted curve in the direction sought with a large enough effect; an effect the other way counts as inactive or inconclusive; note: nearly all actives have a fitted effect of over 40% in size; note: potency is the fitted concentration of half-maximal effect)
# In short: as §2
# [10] = qHTS Screen of the MIPE 4.0 Collection Against Ewings Sarcoma (TC32) (AID 1259256; active = well fitted curve in the direction sought with a large enough effect; an effect the other way counts as inactive or inconclusive; note: nearly all actives have a fitted effect of over 45% in size; note: potency is the fitted concentration of half-maximal effect)
# In short: as §2
# [11] = qHTS profiling for inhibitors of Plasmodium falciparum (DD2) proliferation (AID 743323); settings: lower = more inhibition; at 28.7 µM (top of the series) unless noted
# In short: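 Parasite proliferation measured via DNA-dye fluorescence, as uninfected erythrocytes lack DNA. Cultures at 0.3% parasitemia and 2.5% hematocrit incubated 72 h with compound; signal scaled between vehicle and 0.29 uM artemisinin wells.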
# [12] = qHTS profiling for inhibitors of Plasmodium falciparum (HB3) proliferation (AID 743324; active = well fitted curve in the direction sought with a large enough effect; an effect the other way counts as inactive or inconclusive;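 note: 100% = DMSO vehicle wells and 0% = artemisinin-treated control wells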); settings: Plasmodium falciparum HB3 blood-stage proliferation; at 28.7 µM (top of the series) unless noted
# In short: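 P. falciparum HB3 grown in erythrocytes (0.3% parasitemia, 2.5% hematocrit final) with compound for 72 h at 37 C, 5% CO2. Parasite DNA detected by SYBR Green after saponin/triton lysis overnight; normalized to 0.29 uM artemisinin and DMSO.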
# [13] = qHTS Screen of the MIPE 4.0 Collection Against Ewings Sarcoma (EW8) (AID 1259255; active = well fitted curve in the direction sought with a large enough effect; an effect the other way counts as inactive or inconclusive; note: nearly all actives have a fitted effect of over 35% in size; note: potency is the fitted concentration of half-maximal effect;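 for viability: 100% = DMSO-treated cells and 0% = medium-only wells without cells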)
# In short: as §2
# [14] = Identifying Small Molecule Inhibitors of Pancreatic Cancer Stem Cells (A278, Adherent) (AID 1259361; active = well fitted curve in the direction sought with a large enough effect; an effect the other way counts as inactive or inconclusive;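 note: 100% = DMSO-treated cells and 0% = cell-free media-only wells; nearly all actives have a fitted effect of over 35% in size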)
# In short: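 Viability is scored by CellTiter-Glo luminescence 48 h after dosing, expressed as percent activity against vehicle and no-cell references. Spheroid formats rely on cells cultured 14 days in stem cell media beforehand.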
# [15] = Identifying Small Molecule Inhibitors of Pancreatic Cancer Stem Cells (Panc1, Adherent) (AID 1259362; active = well fitted curve in the direction sought with a large enough effect; an effect the other way counts as inactive or inconclusive;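 note: compound exposure lasted 48 h before the viability read; plate controls were DMSO-treated cells for no effect and cell-free media wells for full effect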); settings: Potency: viability
# In short: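 Luminescent ATP readout (CellTiter-Glo) quantifies surviving cells after a 48 h drug incubation. Normalization uses DMSO wells as no inhibition and media-only wells as full inhibition; bortezomib served as positive control.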
SMILES,"parasite growth, % of DMSO control [1]","parasite growth remaining, % of DMSO control (lower = more inhibition) [2]","parasite growth, % of control (lower = inhibition) [3]","growth, % of control [4]","cell viability, % of control (lower = more cytotoxic) [5]",viability (% of control) [6],Potency [7],Potency [8],Potency [9],Potency [10],"activity, percent of control [11] [%]","remaining proliferation (% of control), lower = more inhibition [12] [%]",Potency [13],IC50 (viability decrease) [14],Potency [15]
C[C@@H]1[C@H](C)CC[C@]2(C(=O)O)CC[C@]3(C)C(=CC[C@@H]4[C@@]5(C)CC[C@H](O)C(C)(C)[C@H]5CC[C@]43C)[C@@H]12,4.81% [at 57.5 µM],55.6% [at 57.5 µM],8% [at 57.5 µM],3.02% [at 57.5 µM],41.3% [at 92.2 µM],29% [at 92.2 µM],inactive,2.7 µM (active),1.71 µM (active),1.52 µM (active),–,–,–,–,–
Cn1cc(-c2ccc3nnc(Sc4ccc5ncccc5c4)n3n2)cn1,36.1%,86.3%,42.5%,43.3%,121%,102%,inactive,20.9 µM (active),–,inactive,95.2,72.7,inactive,inactive,inactive
COc1cc(Nc2nc3ccccc3nc2NS(=O)(=O)c2ccc(NC(=O)c3ccc(C)c(OC)c3)cc2)cc(OC)c1,42%,40.5%,32.8%,17.6%,32.5%,78.5%,inactive,18.7 µM (active),20.9 µM (active),18.7 µM (active),–,–,–,–,–
C[C@@H](NC(=O)c1ncnc(N)c1Cl)c1ncc(C(=O)Nc2cc(C(F)(F)F)c(Cl)cn2)s1,63.1%,87.8%,–,60.9%,2.67%,66.8%,inactive,23.5 µM (active),–,23.5 µM (active),–,–,–,–,–
C[C@H](c1ccc(F)cc1CCCC(=O)O)N(c1cc(F)ccc1F)S(=O)(=O)c1ccc(Cl)cc1,48.3%,42.9%,35.7%,47.7%,144%,92.6%,inactive,18.7 µM (active),–,–,–,–,–,–,–
CCOc1ccccc1N=Nc1c(C)[nH]n(-c2nc(-c3ccccc3)cs2)c1=O,92.5%,102%,–,87.1%,97.4%,63.6%,inactive,16.6 µM (active),20.9 µM (active),11.8 µM (active),–,–,–,–,–
C[C@@]1(c2cc(-c3cncnc3)c(F)cc2F)CCSC(N)=N1,28.5%,44.7%,28.2%,14%,9.95%,13.1%,inactive,inactive,inactive,inactive,–,–,–,–,–
c1ccc(-c2oc3ncnc(NC[C@@H]4CCCO4)c3c2-c2ccccc2)cc1,36.2%,72.4%,41.6%,19.8%,343%,42.1%,inactive,–,23.5 µM (active),20.9 µM (active),–,–,18.7 µM (active),–,–
O=C(O)CCC=CCC[C@@H]1[C@H](N2CCCCC2)[C@@H](O)C[C@@H]1OCc1ccc(-c2ccccc2)cc1,67.9%,92.8%,62.3%,63%,169%,63%,inactive,inactive,inactive,inactive,–,–,–,–,–
FC(F)(F)c1ccc(C=Cc2nc(COc3ccc(CCCCn4ccnn4)cc3)co2)cc1,77.3%,85.5%,–,83.1%,102%,17.8%,inactive,0.059 µM (active),–,0.0332 µM (active),–,–,0.743 µM (active),–,–
NC(=O)c1noc([C@H](CCCC2CCCCC2)CC(=O)NO)n1,33.9%,125%,30.9%,48.3%,20%,7.18%,inactive,8.33 µM (active),26.4 µM (active),–,–,–,–,–,–
CCCCCOC(=O)Nc1nc(=O)n([C@@H]2O[C@H](C)[C@@H](O)C2O)cc1F (some centres not stated),253%,102%,83.9%,171%,124%,102%,inactive,inactive,–,20.9 µM (active),–,–,inactive,–,–
CN1CCc2c(n(Cc3ccc(C(=O)NO)cc3)c3ccccc23)C1,5.97%,11.6%,9.26%,4.11%,17.7%,3.16%,inactive,14.8 µM (active),18.7 µM (active),13.2 µM (active),–,–,–,–,–
